Bioassay records from PubChem.
PNC inhibitor = blocks assembly of the perinucleolar compartment; PC3M PTB-GFP, PNC prevalence imaging, 16 h; hits give low values; activity change (PNC), negative = inhibition, % at 10 µM; 3.1% of 140,000 active;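 active means readout at or below -70, meaning at least 70% loss of cells showing the perinucleolar compartment, a nuclear body marking cancer cells; inconclusive means readout between -30 and a set limit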;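 further: plate controls were DMSO wells for no effect and camptothecin positive control wells for full effect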
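Read-out is percentage of cells bearing a perinucleolar compartment, from automated 20x imaging of fixed, Hoechst-stained PC3M PTB-GFP cells. Cells were seeded 4 h, then exposed 16 h to compound (23 nl of library stock) in duplicate plates.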
Lamin A splicing = changes lamin A minigene splicing in HeLa cells. HeLa LMNA splicing GFP/RFP minigene ratio, 48 h. Potency, µM (highest dose often 46.1 µM), inactives show at the top dose ratio change, negative = inhibition, hits mostly inhibitors. 0.01% of 200,000 active. AID 1487; active means well fitted inhibition curve with a large enough effect in the signal ratio, with a control signal flat, not every such curve was filed as active; inconclusive means small, poorly fitted or top-dose-only effect, or effect the other way, or a change in a side signal; the % refers to the signal ratio; further: potency means the concentration at half of the fitted maximal effect
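Read-out is the ratio of GFP to DsRed2 object intensity, acquired by 488 nm laser-scanning cytometry on HeLa lamin A-EGFP minigene reporter cells. Compound incubation 48 hrs at 37 °C in Opti-MEM with 2% FBS; DMSO 0.5% final.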
ALDH1A1 block = blocks purified human ALDH1A1 activity; 7.3% of 220,000 active; AID 1030; Purified ALDH1A1, NADH fluorescence, propionaldehyde substrate; P00352; Potency, µM (top dose mostly 75.3 µM), for inactives: at the highest dose activity, negative = inhibition, actives largely listed as inhibitors;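 further: potency means the concentration at half of the fitted maximal effect; plate controls were no enzyme wells and a reference inhibitor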
Target sequence (P00352 whole entry, looked up): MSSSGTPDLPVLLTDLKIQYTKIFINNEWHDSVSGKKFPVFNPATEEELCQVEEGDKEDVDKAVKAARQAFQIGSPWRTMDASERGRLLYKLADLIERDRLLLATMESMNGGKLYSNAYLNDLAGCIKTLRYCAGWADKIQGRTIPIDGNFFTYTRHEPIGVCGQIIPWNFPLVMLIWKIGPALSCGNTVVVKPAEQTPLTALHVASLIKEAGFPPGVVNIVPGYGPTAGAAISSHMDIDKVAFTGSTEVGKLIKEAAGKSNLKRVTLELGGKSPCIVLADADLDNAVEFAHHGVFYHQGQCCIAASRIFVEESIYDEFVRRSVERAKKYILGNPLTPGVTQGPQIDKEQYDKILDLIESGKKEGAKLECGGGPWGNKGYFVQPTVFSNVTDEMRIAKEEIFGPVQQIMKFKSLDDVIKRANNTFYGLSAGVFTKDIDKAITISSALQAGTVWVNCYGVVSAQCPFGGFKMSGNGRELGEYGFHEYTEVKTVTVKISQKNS
HPGD inh = inhibitors of human 15-hydroxyprostaglandin dehydrogenase (HPGD). purified HPGD, NADH fluorescence kinetic, PGE2 substrate. 4.3% of 150,000 active. Potency, µM, for the others: at the top dose activity change, negative = inhibition, usual class: inhibitors. P15428. AID 894; further: potency means the concentration at half of the fitted maximal effect
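NADH formation kinetics: reaction with 30 uM PGE2 and 1 mM NAD+ (final), 20 nM enzyme, Tris-HCl pH 8 with Tween 20, after 15 min compound preincubation at room temperature. Fluorescence change, last versus first of five reads.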
Luc counter = Kinase-Glo luciferase inhibition (counter-screen); Kinase-Glo luciferase, ATP luminescence, 8 min; AID 1379; 0.28% of 200,000 active; Potency, µM (top dose mostly 38.3 µM), inactives show top-dose activity change, negative = inhibition, actives largely listed as inhibitors; active means well fitted inhibition curve with a large enough effect; inconclusive means small, poorly fitted or top-dose-only effect; further: potency means the concentration at half of the fitted maximal effect; nearly all actives have a fitted effect of over 60% in size
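Inhibition of Kinase-Glo luciferase light generation was assessed at 10 uM ATP in pH 7.2 imidazole buffer, with luminescence measured after eight minutes at ambient temperature.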
The depositor's hits bear a star; ? = inconclusive; . = no result shown; [ ] = dose if it differs, or a comment. The list is not random: actives were taken first. Their share in the collection is about 10%. Unless noted, the call rests on the fitted dose curve; in most records, active means well fitted inhibition curve with a large enough effect (not every such curve was filed as active); inconclusive means small, poorly fitted or top-dose-only effect, or another doubt; inactive means no such curve, though single readings can be large or run the other way. Unless noted, on the % scale 0 is the no-effect control and ±100 the full control effect.

SMILES	PNC inhibitor	Lamin A splicing	ALDH1A1 block	HPGD inh	Luc counter
CCOC(=O)N1CCN(C(=O)c2ccc3nc(N4CCC(C)CC4)sc3c2)CC1	31	-2%	?	?	1%
O=C=Nc1ccc(Cc2ccc(N=C=O)cc2)cc1	.	.	5%	-3%	.
CN(C)C(=O)c1ccc(-c2ccc3ncnc(N4CCC(C(=O)O)CC4)c3c2)cc1	.	10%	?	.	.
CCO[C@H](c1cc(OC)cc([N+](=O)[O-])c1OC)[C@H](C)/C=C\CC(=O)OC	.	.	2%[13.5 µM]	.	.
COc1cccc(Cn2c(-c3nonc3N)nc3ccccc32)c1	-111*	15%	-13%	-15%	-2%
CC1CN(c2snnc2C=C2C(=O)OC(C)(C)OC2=O)CC(C)O1 (centres undefined)	.	.	20µM*	.	2%
CC(=O)Nc1cccc2c1C(=O)N(c1ccccc1C)C2=O	.	.	-10%	.	0%
CCOC(=O)c1cc(C)nc(SC)c1C#N	.	.	40µM*	.	.
O=C(Nc1ccc2nc(SCCOc3ccccc3Cl)sc2c1)c1cccs1	.	7%[46 µM]	.	.	.
COc1ccc(CCNC(=O)CN(c2cc([N+](=O)[O-])ccc2OC)S(C)(=O)=O)cc1	.	?	10%	.	1%
CCC1CCC(c2nnc(-c3ccc([N+](=O)[O-])cc3)o2)CC1 (centres undefined)	?	-6%	11µM*	-4%	2%
CC(C)(CN)CN	.	.	7%[13.5 µM]	0%	-4%[7.66 µM]
CCCc1cc(=O)[nH]c(SCc2cccnc2)n1	410	-15%	-4%	20µM*	0%
CCCN1Cc2cccc(C(=O)NC(CC(=O)OCC)c3ccc(C)cc3)c2C1=O (centres undefined)	.	.	13µM*	.	.
COc1ccccc1Nc1nc(-c2sc(NC(=O)c3ccc([N+](=O)[O-])cc3)nc2C)cs1	30	6%	16µM*	-17%	-4%
C=CCn1cc(/C=N/N2C(=O)C3C4C=CC(C4)C3C2=O)c2ccccc21 (centres undefined)	.	11%[46 µM]	25µM*	.	-1%
COc1ccc(-n2c(=O)cnc3cnc(N4CCN(C)CC4)nc32)cc1	.	-12%	20%	.	.
CS(=O)(=O)N1CCc2cc(-c3csc(NC(=O)Cc4ccccc4)n3)ccc21	-119*	?	?	-4%	3%
c1coc(-c2cc(C3CCNCC3)[nH]n2)c1	.	-12%[46 µM]	13%	.	0%
COc1cccc(Cn2c(=O)cnc3cnc(OCc4ccccc4)nc32)c1	.	2%	-2%	.	.
COC(=O)CNC(=O)C1(C)C=CC2(CCCCC2)N1C(C)=O (centres undefined)	.	.	10%	-8%	0%
COc1ccccc1N1CCN(S(=O)(=O)CCNC(=O)C(c2ccccc2)c2ccccc2)CC1	.	-12%[46 µM]	.	.	.
COc1cc(NC(=S)N2CCCCC2C)c(OC)cc1Cl (centres undefined)	.	-13%[46 µM]	2%	.	4%
O=C(Nc1cccc(Cl)c1)N1CCN(Cc2ccccc2)CC1	-96*	-4%	4%	-23%	-3%
N#CC(C#N)=C1c2cc(S(N)(=O)=O)ccc2-c2ccc(S(N)(=O)=O)cc21	.	-3%[46 µM]	7.9µM*	.	0%
SMILES	PNC inhibitor	Lamin A splicing	ALDH1A1 block	HPGD inh	Luc counter
CC1(C)CC(=O)C(C=Nc2cc(C(=O)c3ccccc3)ccc2N)=C(O)C1	.	?	11µM*	.	-1%
Cc1ccc(S(=O)(=O)CC#CCOC(=O)c2ccc([N+](=O)[O-])cc2)cc1	?	?	1.1µM*	13µM*	2%
COc1ccc2c(c1-c1c3c(cc(Br)c1OC)CCCC3)CCCC2	.	.	1%	-10%	0%
Cc1cccc(NCc2ccccc2O)c1	6	-2%	-30%	22µM*	2%
Cc1noc(C)c1-c1cncnc1N(C)Cc1ccco1	.	15%	-8%	.	.
O=C(/C=C/c1ccc(S(=O)(=O)N2CCOCC2)cc1)NC(=S)Nc1ccc(Cl)cc1Cl	.	?	1.1µM*	.	1%
CC1CC(=O)C2=C(C1)Nc1ccccc1SC2c1ccc(F)cc1 (centres undefined)	-85*	?	6%	-7%	0%
C#CCCCC(=O)Nc1ccccc1	.	.	-3%	-6%	-2%
Clc1ccccc1Cn1nnc2c(N3CCOCC3)nc(C3CC3)nc21	1	1%	20µM*	-14%	0%
COC(=O)C1(C(=O)OC)CC2=CC(CC2=O)Cc2ccccc2[C@@H]1C[N+](=O)[O-] (some centres undefined)	.	.	9%	-4%	2%
Cc1o[nH]c(=O)c1CCC(N)C(=O)O (centres undefined)	.	.	9%	.	.
Cc1ccc(CN(C(=O)COc2cccc(Cl)c2)c2ccccn2)o1	.	-16%[46 µM]	.	.	.
COc1ccc(-c2cn3nc(N4CCCC(C(=O)NCc5ccccc5Cl)C4)sc3n2)cc1 (centres undefined)	.	-12%[46 µM]	.	.	.
CC(=O)N1CCC2(CCN(Cc3cc(C(F)(F)F)cc(C(F)(F)F)c3)CC2)CC1	.	.	6%	-10%	-4%
O=C(c1ccc(Oc2ccc([N+](=O)[O-])cc2Cl)cc1)N1CCCC1	.	.	22µM*	.	2%
O=C(c1cc([N+](=O)[O-])ccc1N1CCCC1)N1CCCC1	.	3%[46 µM]	-1%	.	1%
Cc1nc(-c2ccccc2)sc1-c1n[nH]c(=S)n1C	-11	3%	25µM*	-28%	1%
COc1ccccc1N1CCN(c2nc(-c3ccccc3)cc(C(F)(F)F)n2)CC1	-12	3%	5%	-9%	0%
O=C(COC(=O)C1CC(O)CN1S(=O)(=O)c1ccc(Cl)cc1)c1ccccc1Cl (centres undefined)	-22	0%	18µM*	-2%	-1%
CCn1c(O)c(N=NC(=O)CNC(=O)/C=C/c2ccco2)c2ccccc21	-92*	-18%	?	-23%	-1%
CC(=O)C(=Cc1ccc(O)cc1)C(C)=O	.	-5%[46 µM]	7.1µM*	.	.
CN1/C(=C\C(=S)NC(=O)c2cccc(Br)c2)C(C)(C)c2ccccc21	-18	?	1µM*	.	.
CCOc1ccc(CNC(=O)C2CCCN(S(=O)(=O)c3ccc4c(ccn4C)c3)C2)cc1 (centres undefined)	.	6%[46 µM]	.	.	.
O=c1[nH]nc(Cc2ccc(Cl)cc2Cl)c2ccccc12	-9	?	1%	-13%	-1%
O=C(O)c1cc(-c2ccco2)[nH]n1	-89*	-12%	-16%	-1%	1%
c1csc(-c2nn3c(C4COc5ccccc5O4)nnc3s2)c1 (centres undefined)	-15	-4%	8.9µM*	8.9µM*	5%
